# PINK1 expr mod: A Quantitative High throughput Screen to Identify Chemical Modulators of PINK1 Expression | actives 0.2% (n = 410,000) | AID 624263, 2012 | Potency, µM (top dose mostly 76.6 µM), for the others: top-dose activation (PINK1 increase), hits mostly activators | PINK1 immunofluorescence, high-content cytometry, 24 h; active = well fitted activation curve with a large enough effect; inconclusive = small, poorly fitted or top-dose-only effect; cell line not stated here; note: % of control where 0% means no effect; nearly all actives have a fitted effect of over 65% in size
#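 PINK1 protein, normally rapidly degraded, was detected by immunofluorescence after 24 hour compound treatment of a stable cell line. Titration data (5 concentrations) came from laser-scanning cytometry, with CCCP-treated wells as controls.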
# Sfp inh: qHTS Assay for Inhibitors of Bacillus subtilis Sfp phosphopantetheinyl transferase (PPTase); Biochemical Sfp PPTase activity, qHTS; Potency, µM, for the others: largest response in the series, negative = inhibition, most hits filed as inhibitors; actives 3.5% (n = 310,000); AID 1490, 2009;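 note: the enzyme is Sfp with the accession as filed and its product quenches rhodamine fluorescence; 0% = enzyme reaction without inhibitor and -100% = no enzyme wells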
#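 After 15 min at room temperature with compound, 15 nM Sfp received 5 uM rhodamine-CoA plus 12.5 uM BHQ-2-ybbR (50 mM Hepes pH 7.6, 10 mM MgCl2). Rate came from the fluorescence difference over 30 min, ex 525/em 598 nm.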
# VP16 counter: VP16 counterscreen qHTS for inhibitors of ROR gamma transcriptional activity | Drosophila S2 Gal4-VP16 UAS-luciferase, luminescence, 20 h | Potency, µM (doses to about 53.6 µM), without a hit: at the highest dose activity, negative = inhibition, most hits filed as inhibitors | actives 3.5% (n = 310,000);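 note: Gal4-VP16 expression switched on by copper sulfate through the metallothionein promoter; % is set by controls: 0 for no effect and ±100 for the full control effect; nearly all actives have a fitted effect of over 50% in size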
# Epigenetic derep: Quantitative High-Throughput Screen for Regulators of Epigenetic Control | AID 1865, 2009 | Potency, µM (series often up to 53.9 µM), inactives show at the highest dose GFP activation, actives largely listed as activators | murine LDR cells, GFP reporter derepression, 30 h | actives 0.2% (n = 280,000); note: % of control where 0% means no effect; nearly all actives have a fitted effect of over 60% in size
#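 Murine LDR cells carrying a silenced, genomically integrated CMV-driven GFP reporter were exposed to compound for 30 hours at 37 C. After PBS washes, GFP-positive cells (20–120 um objects) were counted by laser-scanning microplate cytometry.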
# ClpP mod: qHTS Assay for Activators of ClpP; ATP-dependent Clp protease proteolytic subunit (Bacillus subtilis (strain 168)), P80244; Potency, µM (doses to about 57.5 µM), for the others: top-dose activity change, negative = active; AID 651965, 2013; actives 1.9% (n = 340,000); purified B. subtilis ClpP, FRET peptide cleavage, 20 min; active = well fitted falling curve with a large enough effect; inconclusive = small, poorly fitted or top-dose-only effect; inactive = no such curve, though single readings can be large or run the other way; note: the source files actives as falling curves though it sought activators and does not explain the sign; nearly all actives have a fitted effect of over 65% in size
# Target sequence (P80244 whole entry, looked up): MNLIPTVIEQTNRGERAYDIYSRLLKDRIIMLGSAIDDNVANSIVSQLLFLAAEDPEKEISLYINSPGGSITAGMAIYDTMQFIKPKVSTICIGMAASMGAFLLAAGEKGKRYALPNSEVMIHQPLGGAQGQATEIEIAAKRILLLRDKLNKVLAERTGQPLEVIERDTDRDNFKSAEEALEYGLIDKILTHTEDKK
#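 FRET quenching reversal measured ClpP activation: 10 microg/mL B. subtilis ClpP at pH 8 with the FRET-FV decapeptide, read at 430 nm after 320 nm excitation. The 20-min minus 0-min signal was scaled between DMSO/no-enzyme wells and ADEP (5.8 microM final).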
# RORg inh: qHTS for inhibitors of ROR gamma transcriptional activity; Nuclear receptor ROR-gamma (Mus musculus), P51450; Drosophila S2 Gal4-RORgamma UAS-luciferase reporter, 20 h; Potency, µM (titrated, usually from 53.6 µM), for the others: at the highest dose activity change, negative = inhibition, actives largely listed as inhibitors; actives 5.4% (n = 310,000); note: % is set by controls: 0 for no effect and ±100 for the full control effect; nearly all actives have a fitted effect of over 60% in size
# Target sequence (P51450 whole entry, looked up, the tested form may be a part): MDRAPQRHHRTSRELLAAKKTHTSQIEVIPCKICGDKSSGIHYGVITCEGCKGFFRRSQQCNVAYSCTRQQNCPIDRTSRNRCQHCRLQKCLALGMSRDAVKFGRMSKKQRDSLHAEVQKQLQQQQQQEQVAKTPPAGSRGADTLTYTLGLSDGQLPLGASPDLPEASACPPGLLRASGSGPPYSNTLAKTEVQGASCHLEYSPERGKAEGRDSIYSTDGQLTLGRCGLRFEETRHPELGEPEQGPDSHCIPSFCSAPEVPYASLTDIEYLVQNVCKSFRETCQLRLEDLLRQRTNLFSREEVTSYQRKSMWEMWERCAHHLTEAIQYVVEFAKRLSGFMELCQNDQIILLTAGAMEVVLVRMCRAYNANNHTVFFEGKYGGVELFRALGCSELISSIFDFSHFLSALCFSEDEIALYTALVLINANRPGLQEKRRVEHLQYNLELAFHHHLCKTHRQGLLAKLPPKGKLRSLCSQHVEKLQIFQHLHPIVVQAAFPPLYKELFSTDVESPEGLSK
#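 In this cell-based reporter format, copper sulfate (700 uM final) drives Gal4–ROR gamma fusion expression from a metallothionein promoter in Drosophila Schneider cells; compounds preincubated 1 hr, reporter read after 20 hr at ambient temperature.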
# Active calls of the source: *; ? = inconclusive; · = no result shown; [ ] = remark or other dose. A selection: hits, their analogues and other compounds. The true share with any hit is near 8.1%. Unless noted, calls come from the whole dose curve; as a rule, active = well fitted curve in the direction sought with a large enough effect; inconclusive = small, poorly fitted or top-dose-only effect, or another doubt; inactive = no such curve, though single readings can be large; an effect the other way counts as inactive or inconclusive. Potency is the fitted concentration of half-maximal effect.
SMILES,PINK1 expr mod,Sfp inh,VP16 counter,Epigenetic derep,ClpP mod,RORg inh
CC1=C(C(=O)Nc2ccc(C)cc2C)C(c2ccc(C(C)C)cc2)n2nc(C(F)(F)F)nc2N1 (stereo unspecified),2.6%,·,·,-0.7%,-0.9%,·
Cc1cc2n(n1)C(c1sccc1C)Nc1c(C)cccc1-2 (stereo unspecified),0.9%,-3.5%,-1.9%,-1.9%,28.2µM*,-39.4%
CCCCOC(=O)CSCC(=O)N1N=C(c2cccs2)CC1c1ccc(F)cc1 (stereo unspecified),-1.5%,-14.3%,-13.9%,-1.0%,14.1µM*,-24.0%
Cc1cnn(C(=O)c2cc(-c3ccccc3)nc3ccccc23)c1,-3.6%[38.3 µM],-4.6%,2.6%,6.7%,17.6%,3.0%
Cc1ccc(C)c(NC(=S)NCc2ccc3c(c2)OCO3)c1,-1.7%,-4.9%,-6.5%[0.365 µM],-1.1%,-1.7%,?
Nc1ccc(/C=C/c2ccnc3ccccc23)c(N)c1,·,·,·,·,-1.3%,·
CC(C)NC(=S)NC(c1ccccc1)(c1ccccc1)c1ccccc1,?,-0.3%,3.16µM*,·,1.9%,?
CCn1c(=O)n(-c2ccc3c(c2)OCO3)c2nc(-c3cc(OC)ccc3OC)nc(C(N)=O)c21,2.1%,·,·,0.0%,-0.5%,·
O=C(O)c1ccccc1NCc1ccsc1,-1.1%,10.6%,1.3%,·,·,21.0%
CCCCn1cc(S(=O)(=O)c2ccc(C)c(C)c2)c(=O)c2cc(F)c(N3CCN(C)CC3)cc21,1.2%,·,·,-0.4%,-24.1%,·
CCCn1nnc(NC(=S)NC(=O)c2ccc(-c3ccc(Br)cc3)o2)n1,-0.9%,-26.2%,2.51µM*,0.0%,3.7%,0.794µM*
Oc1ccc(CCNc2ncnc3ccc(Cl)cc23)cc1,0.7%,1.5%,6.31µM*,·,-0.6%,?
N#Cc1ccc(C(=O)NC2CCCc3ccccc32)cc1 (stereo unspecified),3.0%,1.8%,14.4%,-0.1%,·,17.3%
CC(C)C[C@H](NC(=O)c1[nH]cnc1C(=O)Nc1ccc(CNC(=O)OC(C)(C)C)cc1)C(=O)OCc1ccccc1,8.9%,13.9%,?,-0.9%,?,5.62µM*
CNC(=S)N/N=C/c1cn(CCOc2ccc(OC)cc2)c2ccccc12,-1.9%,8.5%,3.16µM*,0.0%,-1.3%,2.24µM*
CNC(=S)N(Cc1ccco1)Cc1cc2cc3c(cc2[nH]c1=O)OCCO3,12.6%,28.2µM*,6.7%,-1.1%,?,?
COc1ccccc1C1CN(Cc2cccc(OCCO)c2)Cc2ccccc2O1 (stereo unspecified),0.0%,·,·,·,·,·
O=C(Nc1ccc(S(=O)(=O)N2CCCCC2)cc1)c1ccncc1,-0.7%,8.1%,1.8%,-2.9%,-5.2%,-12.6%
Cc1sc2ncnc(NCC(c3ccccc3)N(C)C)c2c1C (stereo unspecified),-1.1%,2.7%,20.5%,·,·,-9.6%
O=C(Nc1nnc(SCc2ccc(Cl)cc2)s1)c1cnccn1,0.1%,-3.2%,14.1µM*,-2.5%,3.8%,12.6µM*
Cc1ccc(-c2nc3ncccc3o2)cc1NC(=O)c1ccccc1Br,1.7%,·,·,-1.6%,-16.6%,·
Cc1ccc(N2CC(NC(=O)c3ccco3)CC2=O)cc1C (stereo unspecified),0.1%,·,·,4.1%,-0.3%,·
O=C(CN1C(=O)C2CCCCC2C1=O)Nc1nc(-c2ccccn2)cs1 (stereo unspecified),0.7%,15.8µM*,-10.0%,2.4%,-1.1%,?
N#Cc1c(-c2ccccc2)cc(-c2ccc(O)cc2)nc1N,2.4%,-13.2%,-9.9%,·,4.2%,?
COc1ccc(S(=O)(=O)Nc2cc(Sc3ncn[nH]3)c(O)c3ccccc23)cc1,2.5%,3.55µM*,7.08µM*,?,·,5.01µM*
SMILES,PINK1 expr mod,Sfp inh,VP16 counter,Epigenetic derep,ClpP mod,RORg inh
CC(Oc1ccc(Cl)cc1Cl)c1nc(-c2ccc(NC(=O)c3ccncc3)cc2)no1 (stereo unspecified),?,1.1%,12.6µM*,0.0%,-2.2%,?
CCc1ccccc1NC(=O)c1ncoc1-c1ccco1,-0.4%,·,·,3.3%,-0.1%,·
NC(=O)[C@@H]1CCCN1C(=O)CCN1Cc2ccccc2OC(c2ccccc2F)C1 (stereo partly specified),0.1%,·,·,·,·,·
Clc1ccc(CSc2nc3ncccc3[nH]2)cc1,-1.2%,·,·,0.0%,-3.5%,·
COC(=O)c1cc(C)nc2c1C(=O)C(=O)C=C2N1CCOCC1,-0.5%,-10.9%,·,·,·,·
CCc1ccccc1NC(=O)C1(S(=O)(=O)c2ccc(Cl)cc2)CC1,0.3%,·,·,-1.8%,-0.5%,·
COc1ccccc1NC(=S)Nc1cccc2cnccc12,1.3%,44.7µM*,-5.8%,-1.0%,-2.3%,?
CCOc1ccccc1NC(=S)N1CCCCCC1,-0.8%,9.2%,?,·,-0.5%,14.1µM*
O=C(/C=C/c1ccc([N+](=O)[O-])cc1)Nc1ncc([N+](=O)[O-])s1,?,39.8µM*,7.08µM*,5.3%,-3.4%,?
O=C(NNC1=NCCC1)c1ccc(Br)cc1,-3.4%,20.6%,6.31µM*,0.8%,-3.6%,5.62µM*
Cc1cc(C(=O)N/N=C/C=C/c2ccccc2)c(C)o1,2.5%,-4.1%,11.2µM*,0.0%,0.7%,7.94µM*
COc1cc(=O)n2c(c1C(=O)NC(C)c1ccco1)CCN(C(=O)c1[nH]c(C)cc1C)CC2 (stereo unspecified),0.3%,·,·,·,·,·
COc1ccc(C(=O)NC(=S)Nc2cc(C)ccn2)cc1[N+](=O)[O-],12.5%,-8.8%,1µM*,-1.1%,4.1%,?
NC(C(=O)O)[C@H](O)C(=O)O (stereo partly specified),·,56.2µM*,·,0.8%,·,·
C/C(=N\NC(=O)c1ccco1)c1ccc(NC(=O)c2cccs2)cc1,0.3%,-7.3%,-20.8%,0.5%,-13.1%,?
Cc1ccc(C(=O)Cc2ccccc2)c(O)c1,14.5%,·,·,·,·,·
O=C(COc1c(Br)cc(Br)c2cccnc12)N1CCc2ccccc2C1,?,1.6%,7.94µM*,-1.2%,-24.2%,5.62µM*
